Data from the supplement of paper PMC3334620.
In all, about 33,000 sequences were measured (“E-score (-0.5 to 0.5)”: median about -0.032, highest 2% from about 0.36 on). What follows is part of a selection rich in the highest values, with near analogues and random picks from the rest.

Target: T1, Sko1 (UniProt Q02100)
T1 sequence: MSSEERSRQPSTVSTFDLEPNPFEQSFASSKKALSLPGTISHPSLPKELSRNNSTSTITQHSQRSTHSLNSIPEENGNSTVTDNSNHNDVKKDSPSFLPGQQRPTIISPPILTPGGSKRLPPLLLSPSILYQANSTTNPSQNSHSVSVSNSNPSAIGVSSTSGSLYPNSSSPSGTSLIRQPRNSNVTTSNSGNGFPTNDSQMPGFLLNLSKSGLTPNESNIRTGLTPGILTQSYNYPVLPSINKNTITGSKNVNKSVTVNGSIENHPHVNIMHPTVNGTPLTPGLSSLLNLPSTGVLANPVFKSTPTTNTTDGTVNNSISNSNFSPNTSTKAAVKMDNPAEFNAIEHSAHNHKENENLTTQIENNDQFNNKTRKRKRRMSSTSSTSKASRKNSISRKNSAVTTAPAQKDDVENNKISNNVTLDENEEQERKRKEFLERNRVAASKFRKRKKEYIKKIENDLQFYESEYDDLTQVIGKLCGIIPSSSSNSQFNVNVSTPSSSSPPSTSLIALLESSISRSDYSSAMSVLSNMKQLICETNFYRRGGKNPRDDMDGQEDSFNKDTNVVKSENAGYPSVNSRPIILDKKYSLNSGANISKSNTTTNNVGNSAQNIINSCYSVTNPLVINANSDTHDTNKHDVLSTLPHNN
Test: PBM E-score (8-mer binding enrichment) (E-score (-0.5 to 0.5)); higher = stronger / more preferred TF binding
Settings: protein concentration: 200 nM; construct: GST-full length
Experimental: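 Universal 'all 10-mer' protein binding microarrays (Agilent AMADID 015681) probed with GST-tagged S. cerevisiae TFs (full-length or DBD) made by in vitro transcription/translation (PURExpress), about 100-200 nM. Bound TF was detected with fluorescent anti-GST. Each ungapped 8-mer (which stands for itself and its reverse complement) is scored by the PBM enrichment score (E-score), a modified Wilcoxon-Mann-Whitney statistic from -0.5 to +0.5, computed with the Universal PBM Analysis Suite. Scale: above 0.35 generally sequence-specific binding.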

| Sequence | PBM E-score |
| --- | --- |
| ACGCACGA | 0.295 |
| GCGTACCC | -0.00205 |
| TGCGCGAA | 0.169 |
| ACGTGACC | 0.292 |
| ATCTTGCC | -0.0574 |
| TCGTGAAA | 0.0383 |
| CCCTGGCA | -0.34 |
| CTCGTATC | 0.0593 |
| ATTGTTGC | 0.236 |
| CAAACCTG | -0.0692 |
| CCCTCATC | -0.29 |
| GGTCTCCA | -0.19 |
| GTGATGCA | 0.249 |
| AACTCCTT | -0.0253 |
| ACATTACG | 0.425 |
| ATGACAAA | 0.154 |
| ACGGTTCA | -0.126 |
| CTCCAACC | -0.0963 |
| CCACTGTC | -0.185 |
| GATACGAA | 0.227 |
| ATCTCTAC | 0.106 |
| GGTAATCA | 0.0412 |
| GTTACTCA | 0.0403 |
| CATTGGTC | -0.282 |
| CTACATCA | 0.375 |

| Sequence | PBM E-score |
| --- | --- |
| CGAGCCTC | -0.324 |
| GACGGGCA | -0.145 |
| GGTCACCA | -0.28 |
| GGCAGCAC | -0.103 |
| ACAGGAGT | -0.0316 |
| ATCGTAAT | 0.401 |
| GATCCACA | -0.0832 |
| GCACGCAA | 0.252 |
| GACATCAA | 0.275 |
| CACACGTC | 0.446 |
| ACGTATAG | 0.437 |
| CGCCACAG | -0.198 |
| GTGTCATA | 0.298 |
| AACGTAGA | 0.357 |
| AAGTACGC | 0.193 |
| ACCGTACG | 0.145 |
| GCAGCGGC | -0.178 |
| CACGCAAA | 0.26 |
| ACGCCACC | 0.0629 |
| CCGACGTC | 0.309 |
| GACGCAAA | 0.347 |
| CCTACGTA | 0.477 |
| CGTCACCA | 0.447 |
| ATGTGACA | 0.169 |
| ACATTACT | 0.0825 |

| Sequence | PBM E-score |
| --- | --- |
| AGCGTGAT | 0.147 |
| GCTATGAC | 0.364 |
| CTACGTTC | 0.272 |
| CGTATATA | 0.418 |
| GGCGTGCA | -0.0639 |
| CTTACATC | 0.202 |
| ACTGCGTA | 0.343 |
| AAACAGTA | 0.14 |
| TGTCGTAA | 0.412 |
| CGGCGTGA | -0.0945 |
| GTAATTAC | 0.367 |
| AATCCCGA | 0.105 |
| AACCCACC | -0.0866 |
| GACACGCC | 0.0381 |
| ACTGACGG | -0.104 |
| CCGTAGAG | -0.258 |
| AGGTTTTG | -0.0965 |
| ACGATGAC | 0.336 |
| GGAGCTAC | -0.112 |
| CCTACGAC | 0.0224 |
| ATGATGCA | 0.376 |
| GTCCAGTA | -0.0738 |
| AATGTCGG | 0.0603 |
| GACCTTAC | 0.0378 |
| GGCGTAGA | 0.118 |

| Sequence | PBM E-score |
| --- | --- |
| CGAGTTCA | 0.00744 |
| ACGTCAGG | 0.457 |
| CGCTGACC | -0.15 |
| CCCGTCAA | -0.0876 |
| ATTGCGCC | -0.0972 |
| CTCTTACA | -0.0812 |
| ACACATAA | 0.262 |
| ACGTGAAG | 0.326 |
| AGAAGTGG | -0.19 |
| AGTCATGA | 0.0664 |
| CCTATGTA | -0.0157 |
| AAATATTA | 0.295 |
| AGGGTTGG | 0.0955 |
| ACACGTCG | 0.335 |
| CATACCCA | 0.108 |
| ACACGGAG | -0.13 |
| CGCACGTA | 0.408 |
| TTCGTCAA | 0.297 |
| GCGTGATA | 0.145 |
| ACCTGTAT | -0.105 |
| CATGACCG | 0.0181 |
| GCGGTCTA | 0.0211 |
| CGTTCTAA | 0.131 |
| CGTTTTAC | 0.209 |
| AGCGTATA | 0.15 |

| Sequence | PBM E-score |
| --- | --- |
| CAAGTCGC | -0.173 |
| ATTACGAC | 0.396 |
| AGTTGAAT | 0.135 |
| CGTCACCC | 0.409 |
| CGTAATGC | 0.454 |
| CGTCAGAA | 0.37 |
| GCGTCAAC | 0.302 |
| ACGTACAC | 0.444 |
| CCGTCGTC | -0.0549 |
| GTGTTCTA | 0.0982 |
| GTCGCGTA | 0.363 |
| ACCCTGAT | -0.0969 |
| CTTGTTAC | 0.094 |
| AAAACGTT | 0.207 |
| GTTGCGGA | 0.0145 |
| AGCGGTTG | -0.0753 |
| GACGTCTC | 0.384 |
| CCTGCGTA | 0.315 |
| CTTACGAC | 0.16 |
| AAGCAAGA | 0.0771 |
| GGAACGTA | 0.289 |
| CAAAAAAA | 0.187 |
| GACCGCTC | -0.21 |
| GCGTAAGC | 0.294 |
| GCGTCATA | 0.481 |

| Sequence | PBM E-score |
| --- | --- |
| GTGACATA | 0.381 |
| CTCGTCAA | 0.0618 |
| TCGTGTAA | 0.116 |
| CTGTCATA | 0.141 |
| CGTCACGA | 0.443 |
| CCACCGAA | -0.00284 |
| TAGTATCA | 0.187 |
| CTTCAGCA | -0.0157 |
| ACGTCGCG | 0.356 |
| AAGTATTG | 0.15 |
| AGACGCCA | 0.0116 |
| GTGTCCAA | 0.142 |
| GACGTAGA | 0.42 |
| AAAAATCC | -0.162 |
| AAGCGGAA | -0.0292 |
| ACAAGTTG | -0.041 |
| CAACAACC | -0.0035 |
| AACGTACG | 0.398 |
| AAAAGAAT | 0.115 |
| GCTCGTAA | 0.231 |
| TCGTATCA | 0.241 |
| GCAACCCC | -0.249 |
| ATGAGTCC | 0.0501 |
| TGGTGCAA | -0.0842 |
| GTAATTTA | 0.366 |

| Sequence | PBM E-score |
| --- | --- |
| CATTTGTC | 0.0524 |
| AGTGCGTA | 0.376 |
| ATGTCATC | 0.389 |
| CACACTAC | 0.0507 |
| TCAGCCGA | -0.104 |
| ACGTCCAC | 0.314 |
| AATACGGG | -0.111 |
| CACGTCCC | 0.00358 |
| AAAGTAAA | 0.0553 |
| CTCTGCAA | -0.0293 |
| AAACTGAG | -0.159 |
| GCAGTCAA | -0.262 |
| TACGTATA | 0.483 |
| TATGAGCA | 0.00789 |
| CTCGTAAC | 0.253 |
| CTGCCATA | -0.0751 |
| AGCCGTAT | -0.0778 |
| ACGTGATA | 0.409 |
| CGTAAGAG | 0.376 |
| ATTTTACG | 0.383 |
| GTACGGAA | -0.00063 |
| ACCGGTGG | -0.404 |
